Test [1] can be described thus: NCI Yeast Anticancer Drug Screen. Data for the rad50 strain (AID 155).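 Further: 0% = growth of vehicle-only cultures of the same strain.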 To be noted: S. cerevisiae rad50 strain growth inhibition, hits give high values. An outline of the steps: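 Readout: growth inhibition relative to vehicle-treated cultures. Compound exposure was carried out in a genetically defined yeast strain deficient in DNA damage repair.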
Test [2] is described as follows: NCI Yeast Anticancer Drug Screen. Data for the mec2-1 strain (AID 157). To be noted: S. cerevisiae mec2-1 strain, hits give high values. The gist of the method:
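Cells of the genetically defined mec2-1 yeast strain are incubated with test compound. Inhibition of growth is calculated against vehicle-treated controls.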

The nature of test [3]: NCI Yeast Anticancer Drug Screen. Data for the sgs1 mgt1 strain (AID 161).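 Further: 0% = growth of cultures given vehicle only.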 To be noted: S. cerevisiae sgs1 mgt1 strain, hits give high values. An outline of the steps:
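Test agents were incubated with a DNA-repair-mutant yeast strain. Growth was then read and compared against vehicle-treated controls.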

Test [4] in a line: NCI Yeast Anticancer Drug Screen. Data for the cln2 rad14 strain (AID 165).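 Further: 0% = growth equal to vehicle treated cultures.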 To be noted: S. cerevisiae cln2 rad14 strain, hits give high values. The gist of the method: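 The screen exposed genetically defined yeast (cln2 rad14) to test compounds and scored growth inhibition relative to vehicle-treated controls.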
Test [5] is described as follows: NCI Yeast Anticancer Drug Screen. Data for the bub3 strain (AID 167). To be noted: S. cerevisiae bub3 mutant strain, hits give high values. The gist of the method: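 Readout: yeast growth inhibition, expressed relative to vehicle-only wells. The test organism is a mutant strain from a panel with lesions in DNA repair or checkpoint genes.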
The nature of test [6]: NCI Yeast Anticancer Drug Screen. Data for the mlh1 rad18 strain (AID 175). To be noted: S. cerevisiae mlh1 rad18 strain growth inhibition, hits give high values. The gist of the method: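 Compound-treated yeast growth, normalised to vehicle controls. Strain bears defined DNA repair mutations.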
The mark [7] stands for this setting: at 5.0 µM (retest, dose inferred, filed as 0.5).
[8] abbreviates: at 50.0 µM (retest, dose inferred, filed as 5.0).

The panel holds about 79,000 compounds, 15% with a hit somewhere; the sample as a whole holds those more often. Unmarked numbers belong to inactive results. Calls of active or inactive are those of the source. No stated cut-off is given here; in the data, active means growth inhibition above about 70%; inactive means the rest.

In the case of `N=C(N)c1ccc2oc3ccc(C(=N)N)cc3c(=O)c2c1`, the growth inhibition in test [1] (setting [7]) is 8%; in test [1] (setting [8]), 65%; in test [1] (at 50.0 µM), 57.8%; in test [2] (setting [7]), 3%; in test [2] (setting [8]), 70% (active); in test [2] (at 50.0 µM), 29.9%. Also, the growth inhibition was 21% in test [3] (setting [7]); 76% (active) in test [3] (setting [8]); 65.5% in test [3] (at 50.0 µM); 11% in test [4] (setting [7]); 65% in test [4] (setting [8]); 71.8% (active) in test [4] (at 50.0 µM). Further, the growth inhibition in test [5] (setting [7]) is -4%; in test [5] (setting [8]) it was 76% (active); in test [5] (at 50.0 µM), 38%; in test [6] (setting [7]), 10%; in test [6] (setting [8]), 77% (active); in test [6] (at 50.0 µM) it was 73.4% (active).
For the molecule `COC(=O)C([NH-])c1ccccc1.COC(=O)C([NH-])c1ccccc1.[Cl][Pt+2][Cl]` (stereo unspecified), the growth inhibition in test [1] (setting [7]) was 16%; in test [1] (setting [8]) it was 81% (active); in test [1] (at 50.0 µM), 69%; in test [2] (setting [7]), 11%; in test [2] (setting [8]), 37%; in test [2] (at 50.0 µM), 46.9%. In addition, the growth inhibition in test [3] (setting [7]) is 39%; in test [3] (setting [8]) it was 76% (active); in test [3] (at 50.0 µM), 76.3% (active); in test [4] (setting [7]), 0%; in test [4] (setting [8]), 43%; in test [4] (at 50.0 µM) it was 58%. Further, the growth inhibition was 5% in test [5] (setting [7]); 27% in test [5] (setting [8]); 30.2% in test [5] (at 50.0 µM); 21% in test [6] (setting [7]); 60% in test [6] (setting [8]); 76.7% (active) in test [6] (at 50.0 µM).
Regarding `OC(CCl)COc1c(Cl)c(Cl)c(Cl)c(Cl)c1Cl` (stereo unspecified), the growth inhibition in test [1] (setting [7]) was -3%; in test [1] (setting [8]) it was 7%; in test [1] (at 50.0 µM), -1%; in test [2] (setting [7]) it was -1%; in test [2] (setting [8]), 10%; in test [2] (at 50.0 µM), 4.55%. Moreover, the growth inhibition in test [3] (setting [7]) is -4%; in test [3] (setting [8]), 3%; in test [3] (at 50.0 µM) it was 93% (active); in test [4] (setting [7]), 2%; in test [4] (setting [8]) it was 9%; in test [4] (at 50.0 µM), -32.7%. Besides, the growth inhibition is 0% in test [5] (setting [7]); 16% in test [5] (setting [8]); 11.4% in test [5] (at 50.0 µM); -3% in test [6] (setting [7]); 5% in test [6] (setting [8]); 13.6% in test [6] (at 50.0 µM).
`COc1ccc2nc3cc(Cl)ccc3c(NCCNCCCNC(=O)c3cc(-c4ccccc4)nc4ccccc34)c2c1`: the growth inhibition was -14% in test [1] (setting [7]); 98% (active) in test [1] (setting [8]); 96.3% (active) in test [1] (at 50.0 µM); -1% in test [2] (setting [7]); 87% (active) in test [2] (setting [8]); 93.9% (active) in test [2] (at 50.0 µM). Besides, the growth inhibition is -5% in test [3] (setting [7]); 69% in test [3] (setting [8]); 95.2% (active) in test [3] (at 50.0 µM); 30% in test [4] (setting [7]); 98% (active) in test [4] (setting [8]); 97.5% (active) in test [4] (at 50.0 µM). For the same molecule, the growth inhibition in test [5] (setting [7]) is -15%; in test [5] (setting [8]), 97% (active); in test [5] (at 50.0 µM), 94.2% (active); in test [6] (setting [7]), -11%; in test [6] (setting [8]), 98% (active); in test [6] (at 50.0 µM), 98.2% (active).
On to `CC1=NN(c2nc(N)nc(C(C)Sc3cc(Cl)c(C)cc3S(N)(=O)=O)n2)C(C)(C)C1` (stereo unspecified), for which the growth inhibition was 4% in test [1] (setting [7]); 18% in test [1] (setting [8]); -51% in test [1] (at 50.0 µM); -1% in test [2] (setting [7]); -24% in test [2] (setting [8]); -25.8% in test [2] (at 50.0 µM). The growth inhibition in test [3] (setting [7]) was 8%; in test [3] (setting [8]), 1%; in test [3] (at 50.0 µM), -10.6%; in test [4] (setting [7]), 29%; in test [4] (setting [8]), -6%; in test [4] (at 50.0 µM), 40.9%. The growth inhibition is 41% in test [5] (setting [7]); 26% in test [5] (setting [8]); -17.1% in test [5] (at 50.0 µM); -6% in test [6] (setting [7]); 0% in test [6] (setting [8]); 2.9% in test [6] (at 50.0 µM).
With `O=C1C2=C(Nc3cc([N+](=O)[O-])ccc3N2)OC1c1c2ccccc2cc2ccccc12` (stereo unspecified), the growth inhibition in test [1] (setting [7]) is 89% (active); in test [1] (setting [8]), 98% (active); in test [1] (at 50.0 µM), 93.5% (active); in test [2] (setting [7]) it was 70% (active); in test [2] (setting [8]) it was 99% (active); in test [2] (at 50.0 µM) it was 66.4%. Moreover, the growth inhibition in test [3] (setting [7]) was 70% (active); in test [3] (setting [8]) it was 99% (active); in test [3] (at 50.0 µM) it was 96% (active); in test [4] (setting [7]), 62%; in test [4] (setting [8]) it was 98% (active); in test [4] (at 50.0 µM) it was 35.5%. Also, the growth inhibition in test [5] (setting [7]) is 34%; in test [5] (setting [8]), 99% (active); in test [5] (at 50.0 µM), 78.4% (active); in test [6] (setting [7]), 92% (active); in test [6] (setting [8]) it was 99% (active); in test [6] (at 50.0 µM), 93.6% (active).
As to `CCCCCCC(O)C(CO)CCCCC` (stereo unspecified), the growth inhibition was 0% in test [1] (setting [7]); 97% (active) in test [1] (setting [8]); 98% (active) in test [1] (at 50.0 µM); -2% in test [2] (setting [7]); 96% (active) in test [2] (setting [8]); 98% (active) in test [2] (at 50.0 µM). The growth inhibition in test [3] (setting [7]) is 1%; in test [3] (setting [8]), 62%; in test [3] (at 50.0 µM) it was 45.5%; in test [4] (setting [7]) it was 5%; in test [4] (setting [8]) it was 97% (active); in test [4] (at 50.0 µM), 98.8% (active). Besides, the growth inhibition in test [5] (setting [7]) is 0%; in test [5] (setting [8]), 97% (active); in test [5] (at 50.0 µM), 98.2% (active); in test [6] (setting [7]) it was -2%; in test [6] (setting [8]), 92% (active); in test [6] (at 50.0 µM), 98.5% (active).
